Activity change, less the hit threshold data for 97 molecules are collected here from PubChem BioAssay AID1942 (Johns Hopkins Ion Channel Center, 2009).

SMILES strings stand for the structures. Hit rate of the full screen: of about 2,400 compounds, about 580 (24%) were called active. Not all results are given here. Unmarked numbers belong to inactive results.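 The calls were made as follows: active = activity change at or above the mean plus 3 SD of buffer wells without dofetilide, per plate; inactive = the rest.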

Sequence of Potassium voltage-gated channel subfamily KQT member 2 (Rattus norvegicus) (O88943 whole entry, looked up): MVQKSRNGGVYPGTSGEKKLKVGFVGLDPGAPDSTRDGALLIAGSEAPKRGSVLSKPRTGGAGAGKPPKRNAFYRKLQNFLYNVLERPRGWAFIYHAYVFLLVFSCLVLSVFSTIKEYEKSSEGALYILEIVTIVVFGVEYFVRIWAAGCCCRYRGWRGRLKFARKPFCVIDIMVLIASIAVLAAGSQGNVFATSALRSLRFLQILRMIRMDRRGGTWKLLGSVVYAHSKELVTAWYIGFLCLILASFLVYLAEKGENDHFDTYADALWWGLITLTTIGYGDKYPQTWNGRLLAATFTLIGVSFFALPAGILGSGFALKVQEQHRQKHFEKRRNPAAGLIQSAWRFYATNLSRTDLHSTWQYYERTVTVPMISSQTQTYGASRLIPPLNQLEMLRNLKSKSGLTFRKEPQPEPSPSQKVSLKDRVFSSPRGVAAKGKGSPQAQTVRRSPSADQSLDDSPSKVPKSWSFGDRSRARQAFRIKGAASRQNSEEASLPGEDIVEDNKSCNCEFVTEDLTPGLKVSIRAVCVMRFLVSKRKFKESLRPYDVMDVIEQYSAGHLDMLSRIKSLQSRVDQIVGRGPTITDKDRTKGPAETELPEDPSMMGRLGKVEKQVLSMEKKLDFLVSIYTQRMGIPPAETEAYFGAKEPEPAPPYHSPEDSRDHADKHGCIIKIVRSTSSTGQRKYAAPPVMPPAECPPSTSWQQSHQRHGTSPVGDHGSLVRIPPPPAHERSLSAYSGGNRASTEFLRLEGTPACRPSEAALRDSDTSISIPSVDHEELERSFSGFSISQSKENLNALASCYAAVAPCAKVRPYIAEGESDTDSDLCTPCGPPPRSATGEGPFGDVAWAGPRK

This test addresses Potassium voltage-gated channel subfamily KQT member 2 (Rattus norvegicus) (UniProt O88943). In words: rat KCNQ2 channel activation by compounds alone, confirmation, counter-screen for hERG block protector project, cell-based, CHO, FluxOR thallium flux (AID 1942).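 Also: normalized value minus buffer-control mean plus three SD of buffer wells.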 The conditions noted are these: CHO-KCNQ2 cells, FluxOR thallium flux fluorescence; at 10 µM; active compounds read high.
Take `Cn1c(/N=C/c2c(O)ccc3ccccc23)nc2ccccc21`: the activity change, less the hit threshold is -14.8%. As for `COc1ccc2c(c1)O[C@@H](c1cccc(C(F)(F)F)c1)[C@H](OC(=O)NCCc1ccc(OC)c(OC)c1)C2=O`, the activity change, less the hit threshold is -11%. Take `Cc1cccc(NC(=O)COc2coc(CN3CCN(c4ccccc4)CC3)cc2=O)c1`: the activity change, less the hit threshold is -22.1%.

`CC(=O)c1c(NC(=O)c2ccccc2)[nH]c(-c2ccccc2)nc1=S`: the activity change, less the hit threshold is 7% (active). For `S=c1nc[nH]c2c1sc1nc(-c3ccccc3)c3c(c12)CCCC3` the value was -4.2%; for `Cn1cc([N+](=O)[O-])c(C(=O)N/N=C\c2c[nH]c3ccccc23)n1`, -15.5%. For `O=C(COC(=O)c1cc(Br)ccc1O)Nc1cccnc1Cl` the value was -19.3%; for `CC(C)Oc1ccc(CNC(=O)C2CCN(C(=O)N3CCOc4ccccc43)CC2)cc1`, -20.2%. Take `Cc1cc(C)c(S(=O)(=O)Nc2cccc(-n3cnnn3)c2)c(C)c1`: the activity change, less the hit threshold was -20.5%.

Consider `COc1cccc(N2CCN(CC(=O)NC(=O)NCc3ccco3)CC2)c1`, for which the activity change, less the hit threshold was -11.4%. For `Cc1oc2cc(O)ccc2c(=O)c1N1C(=O)c2ccccc2C1=O` the value was -14.7%; for `Cc1nnc(C)n1/N=C/c1cc(Br)cc(Br)c1O`, 17.8% (active). For `Cc1ccc2[nH]cc(CCNC(=O)/C=C/c3ccco3)c2c1` the value was -22.5%. For `O=C(COc1ccccc1)Nc1ccc(S(=O)(=O)Nc2ccccn2)cc1` the value was -14.4%.

On to `CCCn1c(SCC(N)=O)nc2c(c1=O)C1(CCCC1)Cc1ccccc1-2`, for which the activity change, less the hit threshold was -2.1%. As to `S=c1[nH]cc(Cc2ccccc2)s1`, the activity change, less the hit threshold is 1.4% (active).

Turning to `Cc1cc(F)c(F)c(C(=O)N2CCOCC2)c1`, the activity change, less the hit threshold is -20.6%. For `COCCCn1c(=S)[nH]c2sc3c(c2c1=O)CCCC3` the value was 40.5% (active). For `O=C(NCc1cccs1)C1CCC(CNS(=O)(=O)c2cccs2)CC1` (configuration not stated) the value was -28.1%; for `CCOC(=O)/C(C)=N/NC(=O)c1cccc([N+](=O)[O-])c1`, 5.2% (active); for `CCN(CC)S(=O)(=O)c1ccc2[nH]c(=O)cc(C(=O)Nc3cccc(C(C)=O)c3)c2c1`, -14.9%. `COC(=O)c1sc(NC(=S)NC(=O)c2ccc(C)cc2)nc1C`: the activity change, less the hit threshold was -13.3%. For `O=c1c2cc(Br)ccc2nc(-c2ccc(Cl)cc2)n1O` the value was 133% (active); for `Oc1ccc(N2CCN(C(c3cccnc3)c3nnnn3Cc3ccccc3)CC2)cc1` (configuration not stated), -10.2%. For `COC(=O)c1cc(S(=O)(=O)NCC2CCN(Cc3cc(C)ccc3C)CC2)c[nH]1` the value was -11.5%; for `Cc1[nH]cnc1CSCCN`, -10.5%. With `CCSC(=S)c1c(C)[nH]n(-c2ccccc2)c1=O`, the activity change, less the hit threshold is -4.2%. For `O=C(NN1C(=O)C2C(c3ccccc3)C=CC(c3ccccc3)C2C1=O)c1cccc(Br)c1` (configuration not stated) the value was -3.8%; for `Cc1ccnc(N2CCC(C(=O)Nc3ccc(Oc4ccccc4)cc3)CC2)n1`, -22%; for `COc1cc(/C=N/NC(=O)NC2CCCCC2)ccc1O`, -11.5%. On to `CCOC(=O)N1CCN(C(=O)c2ccc(C)c(S(=O)(=O)Nc3ccccc3)c2)CC1`, for which the activity change, less the hit threshold was 4% (active). Turning to `CCOC(=O)/C=C/c1ccc2c(c1)S(=O)(=O)N(c1cccc(OC)c1)[C@H]2CC(=O)OCC`, the activity change, less the hit threshold is -13.3%. For `Cc1ccc(/C=N/N2C(=O)c3ccccc3NC2c2ccc(C)cc2)cc1` (configuration not stated) the value was -15.6%; for `COc1ccc(OC)c(NC(=O)C(=O)NNC(=O)C23CC4CC(CC(C4)C2)C3)c1`, 96.2% (active). For the molecule `CCOC(=O)CSc1nnc(NC(=O)c2ccc3c(c2)OCO3)s1`, the activity change, less the hit threshold was -23.9%.

For `COc1ccc(OC)c(NC(=O)C(=S)NC2CCCCC2)c1`, the activity change, less the hit threshold was -21.2%. For `Cc1cccc(C(=O)NC(=S)NNC(=O)COc2c(C)cccc2C)c1` the value was -27.8%. For `Cc1ccc(OCC(=O)NC(=S)Nc2ccc(Br)cn2)cc1C` the value was -11.2%. In the case of `COc1ccc(CN2CCn3ncc(C(=O)Nc4ccccc4)c3C2=O)cc1`, the activity change, less the hit threshold was -13.1%. For `CCN(Cc1ccccc1)C(=S)NC(=O)c1ccccc1Br` the value was 66.7% (active); for `COc1cc(C2NC(=O)NC(O)(C(F)(F)F)C2C(C)=O)cc(OC)c1OC` (configuration not stated), -20.3%; for `CCOC(=O)C(=CNc1cc(C)ccn1)C(=O)OCC`, -11.3%.

As for `O=C(CCc1ccccc1)Nc1nnc(-c2ccccn2)o1`, the activity change, less the hit threshold was -17.4%. For `COc1ccccc1NC(=O)C(=O)NNC(=O)c1ccco1` the value was 24.1% (active). For `O=C(O)/C=C/c1cn(-c2ccccc2)nc1-c1ccc(-c2ccc([N+](=O)[O-])cc2)o1` the value was -18%; for `CCCCCC/C(C)=C1/SC(=S)NC1=O`, 71.1% (active); for `O=C(c1n[nH]c2c1CCCC2)n1ccnc1`, -12.7%. For `CCOC(=O)Cc1csc(NC(=S)NC(=O)c2ccccc2C)n1` the value was 3.3% (active). Take `O=C(NC(=S)Nc1cccc(Cl)c1N1CCOCC1)c1cccs1`: the activity change, less the hit threshold is -17%. For `CC(C)(C)c1ccc(/C=C/C(=O)N2CCCCC2)cc1` the value was 5.1% (active). For `CCc1nnc(NS(=O)(=O)c2ccc(NC(=S)NC(=O)/C=C/c3ccc(OC)cc3)cc2)s1` the value was -7.3%; for `CCOC(=O)c1c(C)[nH]c(=S)c(C#N)c1-c1ccc(Cl)cc1`, 5.2% (active); for `COc1ccc(C(=O)NC(=S)N(Cc2ccccc2)Cc2ccccc2)cc1`, 28.4% (active). For `Cc1ccc(CNS(=O)(=O)c2ccc(C(F)(F)F)cc2)n1C` the value was -26.5%; for `Cc1ccc(S(=O)(=O)c2nnn3c2nc(N2CCOCC2)c2ccccc23)c(C)c1`, -20.7%; for `O=C(CCN1C(=O)/C(=C\C=C\c2ccccc2)SC1=S)Nc1ccc(C(=O)O)cc1`, -12.3%. Consider `O=C(O)CC1S/C(=N/N=C/c2ccc(-c3ccccc3[N+](=O)[O-])o2)NC1=O` (configuration not stated), for which the activity change, less the hit threshold was -23.4%.

For the molecule `O=S(=O)(NCc1ccc(Cl)cc1Cl)c1ccc(N2CCOCC2)nc1`, the activity change, less the hit threshold is -15%. On to `O=C(CN(C(=O)CNS(=O)(=O)c1ccc(F)cc1)c1cccc(F)c1)NCC1CCCO1` (configuration not stated), for which the activity change, less the hit threshold was -19%.

`Brc1ccc(C2=CC(c3ccco3)n3nnnc3N2)cc1` (configuration not stated): the activity change, less the hit threshold was -16.3%. For `O=c1c2c3c(sc2[nH]c(=S)n1Cc1ccco1)CCC3` the value was 26.9% (active); for `O=C(COc1ccc2c3c(c(=O)oc2c1)CCC3)NCC1CCC(C(=O)O)CC1` (configuration not stated), -17.1%. For `Oc1c(Cl)cc(CN2CCCCC2)c2cccnc12` the value was -12.8%; for `O=C(COC(=O)C1CCC(=O)N1)Nc1cc(Cl)ccc1Cl` (configuration not stated), -16.9%. For `COc1cc(CCC(=O)NNC(=O)c2ccc(C)cc2)cc(OC)c1OC` the value was -8.9%. As to `O=C(N/N=C/c1ccc(-c2ccccc2)o1)c1ccccc1O`, the activity change, less the hit threshold is -5.7%. For `COc1ccc(OC(=O)Cc2cccc3ccccc23)cc1` the value was -8.5%. For `CCOC(=O)C1=NN(C(=O)c2ccccc2)C(O)(c2ccc(C)cc2)C1` (configuration not stated) the value was 2.6% (active); for `CCC(=O)NC(=S)NNC(=O)c1ccccc1[N+](=O)[O-]`, -19.6%; for `CCN(CCCn1c(=S)[nH]c2ncccc2c1=O)c1ccccc1`, 10.4% (active). For `CCc1noc(C)c1C(=O)N1CCCC(N2CCN(c3ccccc3F)CC2)C1` (configuration not stated) the value was -14.7%; for `CCN(CC(=O)Nc1c(F)cccc1F)C(=O)c1ccc(Cl)c(S(=O)(=O)N2CCCCC2)c1`, -23.2%. For the molecule `C=CCNc1sc(C(=O)C(C)(C)C)c(N)c1C#N`, the activity change, less the hit threshold is -15.5%. For `COc1ccc(C(C(=O)NC(C)(C)C)N(C(=O)CCC(=O)Nc2cc(C)on2)c2cccc(F)c2)cc1` (configuration not stated) the value was -14.9%; for `Cc1ccc(-n2c(=S)[nH]c3sc4c(c3c2=O)CCC4)cc1`, 0.2% (active); for `C=CCn1c(=S)[nH]c2nc3c(cc2c1=O)CCCC3`, -7.5%.

`CC(C)CNC(=S)NC(=O)c1ccc(Cl)cc1`: the activity change, less the hit threshold was -3.9%. For `O=C(O)CCCCn1c(SCc2ccccc2Cl)nc2ccsc2c1=O` the value was -5.9%. For `Cc1oc(/N=C/c2ccc(F)cc2)c(C#N)c1C` the value was -16.1%; for `COc1ccc(-c2csc(NC(=S)NC(=O)c3cccs3)n2)cc1OC`, -5.3%; for `COC(=O)Oc1ccc(/C=C/C(=O)OC(C)C)cc1OC(=O)OC`, 3% (active). For `Nc1cc(-c2ccc(Br)cc2)[nH]n1`, the activity change, less the hit threshold is -23.7%.

As for `Cc1cccc(NC(=O)CCNC(=O)c2ccco2)c1C`, the activity change, less the hit threshold was -12.3%. As to `COc1ccc(-c2nc(=S)c3ccc4ccccc4c3[nH]2)cc1`, the activity change, less the hit threshold was 51.5% (active). Consider `CC(=O)CSc1ncnc2sc3c(c12)CCC(C)C3` (configuration not stated), for which the activity change, less the hit threshold is 89.9% (active). For `O=C(COc1ccccc1)Nc1ccc(F)cc1` the value was -28.9%; for `COC(=O)C1CN(C(=O)COc2ccc(C)c(C)c2)c2ccccc2O1` (configuration not stated), -18.1%; for `NC(=O)C1CCN(C(=O)CCC(=O)c2ccc(F)cc2)CC1`, -12.6%. For `Cc1ccc(-c2cc(-c3n[nH]c(=S)o3)c3ccccc3n2)cc1` the value was 37.2% (active); for `Cc1nc2scc(C)n2c(=O)c1S(=O)(=O)Nc1ccc(N2CCOCC2)cc1`, -19.6%; for `Cc1ccc(Cl)cc1NC(=O)COC(=O)c1ccccc1O`, -21.1%. For `Cc1cc(-c2ccccc2)[nH]c(=O)c1S(=O)(=O)c1ccccc1`, the activity change, less the hit threshold is -13%. For `CN(Cc1ccccc1)C(=O)CCc1ccccc1` the value was -22.5%. For `O=C(NCC(c1cccs1)N1CCOCC1)c1cc(S(=O)(=O)N2CCOCC2)ccc1F` (configuration not stated) the value was -15.4%; for `O=C(CN1C(=O)NC(Cc2ccccc2)C1=O)Nc1ccccc1OC(F)F` (configuration not stated), -20.5%; for `C=CCn1c(=S)[nH]c2cc(-c3ccccc3)sc2c1=O`, -4.4%.

As to `O=C1C(c2ccccc2)C(c2ccccc2)NC(c2ccccc2)C1c1ccccc1` (configuration not stated), the activity change, less the hit threshold is -17.9%.
